Compound activity: PubChem BioAssay, National Center for Advancing Translational Sciences (NCATS)
An excerpt weighted towards active compounds, which were near 4.8% of everything screened.
TGFb SMAD3 inh = qHTS for Inhibitors of TGF-b; HepG2 CAGA-GFP TGF-b/SMAD3 reporter, GFP fluorescence, 18 h; TGF-beta stimulated, 500 pg/mL final; Potency, µM (doses to about 46.1 µM), actives largely listed as inhibitors; 410,000 compounds, 1.2% hits; further: nearly all actives have a fitted effect of over 65% in size
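Using HEPG2 CAGA-GFP reporter cells at 1000 cells/well, we pinned test compounds, stimulated with recombinant TGF-beta (500 pg/mL final) and measured total well GFP after 18 h.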
HepG2 viability = qHTS for Inhibitors of TGF-b: Cytotox Counterscreen; Potency, µM (doses to about 46.1 µM), most hits filed as cytotoxic; AID 588856, 2011; 410,000 compounds, 0.76% hits; HepG2 CAGA-GFP viability, ATP luminescence, 18 h
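HepG2 CAGA-GFP cells (1000/well, DMEM with 1% FBS) received compound, then TGF-beta at 500 pg/mL final, and were incubated 18 hours at 37 degrees C. Viability was read by CellTiter-Glo luminescence. Media-only wells were set as complete cell-killing and DMSO as no toxicity.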
S2 tox = Viability Counterscreen for Primary qHTS for Inhibitors of ATXN expression; S2 cells (HEK-293 line with an ATXN2-luciferase reporter) viability, CellTiter-Fluor protease fluorescence, 24 h; Potency, µM (titrated, usually from 56.7 µM), hits mostly cytotoxic; 400,000 compounds, 0.49% hits; further: nearly all actives have a fitted effect of over 40% in size
D3 ag = qHTS of D3 Dopamine Receptor Agonist: qHTS. D3R DiscoveRx beta-arrestin cells, luminescence, 90 min. max activation, %. 410,000 compounds, 0.58% hits; in the data active means max activation above about 30%
Target sequence (P35462 whole entry, looked up): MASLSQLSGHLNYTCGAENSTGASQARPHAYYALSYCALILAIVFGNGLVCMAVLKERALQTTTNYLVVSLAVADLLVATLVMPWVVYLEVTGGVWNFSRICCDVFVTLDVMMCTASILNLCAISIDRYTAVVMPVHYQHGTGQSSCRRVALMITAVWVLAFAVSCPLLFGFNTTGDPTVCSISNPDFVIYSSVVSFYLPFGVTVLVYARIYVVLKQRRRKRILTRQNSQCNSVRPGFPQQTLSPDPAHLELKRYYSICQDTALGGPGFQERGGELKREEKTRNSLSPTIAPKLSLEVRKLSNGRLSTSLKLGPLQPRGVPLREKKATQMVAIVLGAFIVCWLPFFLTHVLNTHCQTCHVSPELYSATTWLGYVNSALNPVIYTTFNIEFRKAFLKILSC
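Cells at 1500/well, incubated overnight, then treated with pinned compounds (dopamine as control) for 90 min at 37 degrees C. DiscoveRx reagent added for 30 - 60 minutes at room temperature; luminescence read.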
DRD3 antagonist = qHTS of D3 Dopamine Receptor Antagonist: qHTS; 360,000 compounds, 2.5% hits; D3R cells, DiscoveRx beta-arrestin luminescence, antagonist mode; hits give low values; AID 652054, 2013; max response, negative = inhibition, %; in the data active means max response below about -50%; inconclusive means no clear call, values can overlap the other calls
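Cells expressing the human receptor were seeded at 1500 cells/well, incubated overnight at 37 degrees C in 5% CO2, then exposed to library compounds with dopamine controls for 90 minutes at 37 degrees C before luminescent detection.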
ATXN2 expr inh = Primary qHTS for Inhibitors of ATXN expression | HEK-293 ATXN2-luciferase reporter, luminescence, 24 h | Potency, µM (doses to about 57 µM), actives largely listed as inhibitors | 360,000 compounds, 0.72% hits | AID 1745845, 2022; further: nearly all actives have a fitted effect of over 55% in size
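ATXN2-luciferase reporter cells (luciferase flanked by upstream and downstream ATXN2 gene portions) were treated 24 h at 37 °C with compounds at up to 57 uM. SteadyGlo luminescence gave expression; GF-AFC fluorescence gave viability.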
Large screens that a line does not name were inactive. Unless noted, the call rests on the fitted dose curve; in most records, active means well fitted curve in the direction sought with a large enough effect; inconclusive means small, poorly fitted or top-dose-only effect, or another doubt; inactive means no such curve, though single readings can be large; an effect the other way counts as inactive or inconclusive.

COc1ccc(N2CCN(C(=O)c3cc(-c4ccc(F)cc4)[nH]c3C)CC2)cc1	TGFb SMAD3 inh inconclusive
Cc1ccccc1N1CCN(Cc2cc3c(cc2[N+](=O)[O-])OCO3)CC1	TGFb SMAD3 inh inconclusive (no result: ATXN2 expr inh)
Cc1ccc(CN2CCN(Cc3cnc(C)s3)CC2CCO)cc1 (configuration not stated)	DRD3 antagonist -59.7
COc1cccc(NC(=O)Cn2c(=O)n(-c3ccc(C)cc3)c(=O)c3ccccc32)c1	none (no result: DRD3 antagonist)
CC1CCC(=NNC(=O)c2ccccc2-n2cccc2)CC1 (configuration not stated)	none
O=C(CN1CCCCC1)Nc1cccc(Oc2ccccc2)c1	DRD3 antagonist inconclusive
Cc1c(Cl)cccc1-c1ccc(/C=C(\C#N)c2nc3ccccc3[nH]2)o1	TGFb SMAD3 inh 6.3µM, HepG2 viability 7.9µM (no result: S2 tox, DRD3 antagonist)
CNCCC=C1c2ccccc2CCc2ccccc21	DRD3 antagonist -91
COC(=O)CN1C(c2ccc(OC)cc2)=Nc2ccc(Cl)cc2C1c1ccccc1 (configuration not stated)	S2 tox inconclusive, DRD3 antagonist -60
O=C(O)c1ccc(N/N=C/c2ccc(OC(=O)c3cccc(Cl)c3)cc2)cc1	ATXN2 expr inh 5µM
COc1cc(NC(=O)c2ccc([N+](=O)[O-])o2)ccc1NC(=O)c1ccco1	TGFb SMAD3 inh 1.1µM (no result: ATXN2 expr inh)
O=C(Nc1ccn(CCCNCCc2ccccn2)c(=O)n1)OCc1ccccc1	S2 tox inconclusive
O=C(Nc1cccc(Cl)c1)c1c(NC(=O)C(F)(F)F)sc2c1CCCC2	TGFb SMAD3 inh inconclusive, HepG2 viability 11.2µM, S2 tox inconclusive (no result: DRD3 antagonist)
Cc1ccc(C(=O)NCc2ccc3c(c2)OCO3)c(Cl)c1	none (no result: ATXN2 expr inh)
CC(N)c1csc(Nc2cc(Oc3ccccc3)ncn2)n1 (configuration not stated)	none
CCN(CC)CCn1c(NCc2ccc(OC)cc2)nc2ccccc21	DRD3 antagonist -66.6
COc1cc(OC)c(OC)cc1/C=N/Nc1nc2ccccc2[nH]1	none (no result: ATXN2 expr inh)
Cc1ccc(NC(=O)Cn2ncn3c(cc4ccccc43)c2=O)cc1C	none (no result: S2 tox, DRD3 antagonist, ATXN2 expr inh)
Clc1ccc(-c2csc(NNC3=NCCCCC3)n2)cc1	S2 tox inconclusive, DRD3 antagonist -78
O=C(CNc1ccccc1)N/N=C/c1ccc([N+](=O)[O-])o1	TGFb SMAD3 inh inconclusive, HepG2 viability 11.2µM, DRD3 antagonist inconclusive, ATXN2 expr inh inconclusive
O=S(=O)(Nc1ccc(S(=O)(=O)Nc2ccccc2)cc1)c1ccccc1	none
CC(C)(C)c1ccc(C(=O)C[n+]2cccc(Br)c2)cc1	none (no result: S2 tox, D3 ag, DRD3 antagonist, ATXN2 expr inh)
S=c1[nH]nc(-c2ccco2)n1/N=C/c1ccc(Cl)cc1Cl	DRD3 antagonist -53.7
NS(=O)(=O)c1ccc(N2N=C(c3ccc(Br)cc3)CC2c2ccc(F)cc2)cc1 (configuration not stated)	TGFb SMAD3 inh inconclusive, HepG2 viability 20µM, ATXN2 expr inh inconclusive (no result: S2 tox)
COc1ccc2c(c1)c1c(c(=O)n(CCc3ccccc3)c(=O)n1Cc1ccc(Cl)cc1)n2C	none (no result: DRD3 antagonist)
CCC1Oc2ccccc2N(CC(=O)NCCCN2CCN(Cc3ccccc3)CC2)C1=O (configuration not stated)	S2 tox inconclusive, DRD3 antagonist inconclusive
CCn1c(/C=C/c2ccc(O)c(O)c2)nc2ccccc2c1=O	TGFb SMAD3 inh inconclusive (no result: ATXN2 expr inh)
O=C(c1cccnc1)N1CCN(CCCc2ccccc2)CC1	D3 ag 52
CCC[C@@H](CN1CCC[C@H]1CN1C(N)=NC[C@@H]1Cc1ccccc1)N1C[C@@H]([C@H](C)CC)N(CCCC2CCCC2)C1=N	TGFb SMAD3 inh inconclusive, S2 tox inconclusive, DRD3 antagonist -97, ATXN2 expr inh inconclusive
O=C(Nc1ccn(CCCNCC2CCCCC2)c(=O)n1)OCc1ccccc1	none
CC1=C(C(=O)Nc2ccccc2)C(c2ccc(C(=O)O)cc2)n2nc(SCC(=O)c3ccc(C)cc3)nc2N1 (configuration not stated)	none (no result: DRD3 antagonist)
CC(C)(C)n1ncc2c(=O)n(Cc3ccc(Cl)c(C(F)(F)F)c3)cnc21	none (no result: S2 tox, D3 ag, DRD3 antagonist, ATXN2 expr inh)
COc1ccc(/C=C\C(=O)NC2CC(=O)N(c3ccccc3)C2)cc1OC (configuration not stated)	none (no result: S2 tox, DRD3 antagonist, ATXN2 expr inh)
COCCNC(=O)C1CCCN(C(=O)c2cncc(Br)c2)CC1 (configuration not stated)	DRD3 antagonist -77
NNc1nc(-c2ccccc2)cc(-c2ccccc2)n1	S2 tox inconclusive, ATXN2 expr inh inconclusive
CCc1ccc(NC(=O)c2ccc(F)c(S(=O)(=O)NC3CCCCCC3)c2)cc1	TGFb SMAD3 inh 11µM (no result: S2 tox, DRD3 antagonist, ATXN2 expr inh)
CC(=O)N1c2ccc(S(=O)(=O)Nc3ccc(Cl)cc3C)cc2CC1C (configuration not stated)	TGFb SMAD3 inh inconclusive (no result: S2 tox, DRD3 antagonist, ATXN2 expr inh)
COc1cc(-c2nnc(NC(=O)CCS(=O)(=O)c3ccccc3)o2)cc(OC)c1OC	TGFb SMAD3 inh 11µM, S2 tox inconclusive
CC(=O)N1CCC[C@H]1C(=O)N1CCc2c(cnc(C)c2CNC(=O)/C=C/c2cccs2)C1	none (no result: TGFb SMAD3 inh, HepG2 viability, D3 ag, DRD3 antagonist, ATXN2 expr inh)
CC1(C(=O)Nc2cccc3cccnc23)CCN1Cc1cccc2c1OCO2 (configuration not stated)	TGFb SMAD3 inh inconclusive, S2 tox 14µM, ATXN2 expr inh 6.3µM
